High-throughput results as filed in PubChem BioAssay.
PKA-R1A act – activators of PKA-R1A holoenzyme, primary screen, biochemical, fluorescence polarization, Cy5-IP20, bovine R1A, mouse PKAc. cAMP-dependent protein kinase type I-alpha regulatory subunit (Bos taurus) + …. PKA-R1A dissociation; scaled: DMSO 0%, 113 µM cGMP 100%. activation, % at 11.4 µM. hit rate 0.083% among 340,000. AID 504707, 2011;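 active means percent activation above the mean of all tested compounds plus 3 SD, cut at about 19% in these data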;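 further: higher means more PKAc released from R1A so a rise in polarization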
PKA-R2B act – activators of PKA-R2B holoenzyme, primary screen, biochemical, fluorescence polarization, Cy5-IP20, human | hit rate 0.079% among 340,000 | cAMP-dependent protein kinase catalytic subunit beta (Homo sapiens) + cAMP-dependent … | PKA-R2B holoenzyme dissociation; R2B truncated from residue 108, S112A mutant; 0% DMSO only, 100% 113 µM cGMP | activation, % at 11.4 µM | AID 504700, 2011;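 active means activation above a cutoff set at the mean over all compounds plus 3 SD, cut at about 18% in these data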;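 further: higher means more holoenzyme dissociation and a rise in polarization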
Target sequence (P31323 whole entry, looked up, other chains not shown, the tested form may be a part): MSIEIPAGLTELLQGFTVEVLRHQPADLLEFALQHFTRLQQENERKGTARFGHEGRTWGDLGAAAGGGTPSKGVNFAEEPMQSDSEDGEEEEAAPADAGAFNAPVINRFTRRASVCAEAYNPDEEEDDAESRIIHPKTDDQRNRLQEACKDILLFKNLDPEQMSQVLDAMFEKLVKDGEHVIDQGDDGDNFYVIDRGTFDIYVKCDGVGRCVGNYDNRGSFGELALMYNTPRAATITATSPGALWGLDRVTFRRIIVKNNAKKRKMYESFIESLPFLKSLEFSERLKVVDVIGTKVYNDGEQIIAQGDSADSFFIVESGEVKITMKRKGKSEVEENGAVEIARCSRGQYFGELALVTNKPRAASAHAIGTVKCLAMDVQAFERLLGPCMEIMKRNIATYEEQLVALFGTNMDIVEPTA
MsrA inh – bovine MsrA enzyme inhibitors, primary screen, biochemical, absorbance, HTS. Methionine sulfoxide reductase A (Bos taurus). purified bovine MsrA, absorbance read-out. inhibition, % at 15.5 µM. hit rate 0.75% among 360,000; in the data active means inhibition above about 4.5%;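 further: 0% = vehicle wells with enzyme and 100% = reference inhibitor wells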
bovine MsrA act – bovine MsrA enzyme activators, primary screen, biochemical, absorbance, HTS; Methionine sulfoxide reductase A (Bos taurus); purified bovine MsrA, absorbance read-out; activation, % at 10.6 µM; hit rate 0.3% among 360,000; AID 602163, 2012; in the data active means activation above about 7.5%;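 further: 0% = vehicle and 100% = reference activator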
R2B FP artifact – fluorescence polarization artefacts, biochemical, artefact control for PKA-R2B activator project | hit rate 6% among 270 | AID 504796, 2011 | shares compounds with PKA-R2B act | activation, % at 11.4 µM | FP artifact counterscreen; in the data active means activation above about 20%;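 further: Cy5 labelled IP20 peptide probe with compound but no PKA protein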
PKA-R2B act conf – activators of PKA-R2B holoenzyme, confirmation, biochemical, fluorescence polarization, human; shares compounds with PKA-R2B act; AID 504797, 2011; activation, % at 11.4 µM; hit rate 9% among 270; PKA-R2B complex, activation; in the data active means activation above about 19%
Target sequence (P31323 whole entry, looked up): as the sequence (P31323 whole entry, looked up, other chains not shown, the tested form may be a part) above
An asterisk follows results filed as active; i = inactive; . = no result given; + = active, no number. Hits are enriched below; roughly 1.1% of the tested compounds scored in any of these assays.

SMILES	PKA-R1A act	PKA-R2B act	MsrA inh	bovine MsrA act	R2B FP artifact	PKA-R2B act conf
Cc1ccccc1-c1nc(Cc2ccc(Cl)cc2)no1	-2.1	19.3*	0.8	-2.4	-1.9	-0.9
O=[N+]([O-])c1ccccc1-c1ccc(/C=N/n2cnnc2)o1	-10.6	-5.5	3.2	-1.9	.	.
O=S(=O)(c1ccc2c(c1)OCCO2)N1CCC(c2nc3ccccc3[nH]2)CC1	-0.6	18.7*	-0.8	-0.6	3.6	2.5
CN(C)N=Nc1nc2c([nH]1)c(=O)n(C)c(=O)n2C	-3.2	-8.9	2.0	-3.4	.	.
COc1cc(C(=O)NN=C2c3ccccc3-c3ccccc32)cc(OC)c1OC	.	.	0.7	.	.	.
O=S(=O)(O)c1cccc2c(N=Nc3ccc(O)c4ncccc34)cccc12	-0.3	20.8*	.	0.6	-2.1	12.3
COc1ccc(-n2sc3ccccc3c2=O)cc1	0.1	3.1	0.5	4.7	.	.
COC(=O)[C@]12C[C@H](CC(=O)NCc3cccc4ccccc34)C(=O)N(CCC3=CCCCC3)C1=C[C@H](COCc1ccccc1)O[C@@H]2C	.	.	0.4	.	.	.
CC(=O)N1C[C@H]2CON(C)[C@H]2C[C@H]1c1ccccc1-c1ccccc1	.	.	-0.3	.	.	.
CC(C)C[C@H](NC(=O)C1CCCC1)C(=O)N1CCC[C@H]1C(=O)NCc1ccccc1	.	.	0.0	.	.	.
COc1ccccc1C(=O)NC(CCSC)C(=O)NCc1ccncc1 (stereo unspecified)	7.2	21.1*	-1.4	-4.8	0.1	1.4
C[C@@H]1ON(C)[C@H]2C[C@H]3c4[nH]c5c(-c6ccc(F)cc6)cccc5c4CCN3C(=O)[C@@H]12	.	.	-1.4	.	.	.
COC(=O)C1=C(C)N(C)C(=NCc2cccc(C(F)(F)F)c2)NC1c1ccc(Cl)cc1 (stereo unspecified)	.	.	-1.4	.	.	.
CCN(CC)c1ccc(NC(=O)Cn2c(C(C)NC(=O)c3ccccc3)nc3ccccc32)cc1 (stereo unspecified)	0.5	18.6*	-0.3	-4.7	-3.4	-3.0
COC(=O)[C@]12C[C@H](CC(=O)N3CCSCC3)C(=O)N(Cc3ccccc3)C1=C[C@H](C(C)(C)C)O[C@@H]2C	.	.	0.8	.	.	.
O=C(O)c1sccc1SCc1ccc(Cl)cc1Cl	9.5	22.9*	-0.1	-2.3	2.5	15.2
COc1ccc(C2CC(=O)C(c3ccc(C(F)(F)F)cc3)=CN2Cc2ccccc2)cc1 (stereo unspecified)	.	.	2.3	.	.	.
O=C(OCc1ccc(F)cc1)c1cc(=O)c2ccccc2o1	5.8	20.6*	-0.8	-1.5	1.2	4.0
CCc1nnc(NC(=O)CSc2nnc(C)n2-c2ccc(C)cc2)s1	-0.6	18.8*	-0.6	-11.7	4.2	1.4
CCCCN(C(=O)c1cc(Cl)nc2ccccc12)c1c(N)n(CCC)c(=O)[nH]c1=O	-3.2	-6.2	0.7	-9.3	.	.
Cc1cnc(NC(=O)CC2OC(=O)c3ccccc32)s1 (stereo unspecified)	-4.1	19.4*	1.0	-3.6	3.0	1.2
CC(C)OC(=O)CSc1nnc(-c2ccc(C(C)(C)C)cc2)n1N	-0.4	19.1*	-0.4	0.4	-1.4	3.3
COc1ccc(CN2CCN(Cc3ccc4ccccc4c3)CC2)cc1OC	-8.6	23.5*	-0.4	-5.5	-1.9	-5.0
Cc1nc(CCNC(=O)CC2C(=O)NCCN2Cc2ccoc2)nc2c1CCCC2 (stereo unspecified)	4.2	22.6*	1.1	-11.8	3.2	3.0
COCCNC(=O)CN(Cc1ccccc1)C(=O)CCC(=O)Nc1nccs1	0.0	19.1*	-0.2	-0.5	2.4	-4.3
SMILES	PKA-R1A act	PKA-R2B act	MsrA inh	bovine MsrA act	R2B FP artifact	PKA-R2B act conf
CCOc1ccccc1NC(=O)C(OC(=O)c1ccc(CC)cc1)c1ccccc1 (stereo unspecified)	1.2	19.2*	2.5	-0.4	0.6	1.0
Cc1ccc2nc(SCC(=O)O)nc(C)c2c1	6.9	20.2*	0.9	-14.2	2.5	2.0
COc1ccccc1CN1CCN(Cc2ccc3ccccc3c2)CC1	4.3	-0.7	-0.4	-2.0	.	.
C=CCNC(=O)c1onc(CSc2ccncc2)c1C(=O)NCC=C	-9.4	22.4*	0.4	-2.2	2.9	0.0
Cc1ccc(C(NC(=O)N2CCOCC2)C(Cl)Cl)cc1F (stereo unspecified)	-11.0	22.4*	1.5	-2.7	4.9	5.0
CCCNC(=O)C[C@@H]1CC[C@H]2NC[C@H](O)COC[C@@H]2O1	.	.	-0.5	.	.	.
COc1ccc(CN(Cc2ccc(OC)cc2)S(=O)(=O)c2ccc(-n3cnnn3)c(C)c2)cc1	2.1	0.4	0.1	0.8	.	.
N#Cc1ccc2nc(-c3ccc(CN4CCC(c5nc6ccccc6[nH]5)CC4)cc3)c(-c3ccccc3)nc2c1	.	.	0.2	.	.	.
Nc1[nH]c(C(=O)c2ccccc2)c(-c2ccccc2Cl)c1C(=O)NCCc1c[nH]c2ccccc12	.	.	0.2	.	.	.
Cc1ccc(NC(=S)NCCCN2CCOCC2)cc1C	-4.8	-7.4	-0.8	-2.6	.	.
COc1cc(C(=O)NC2CCN(CC(=O)NC3CCCCC3C)CC2)cc(OC)c1OC (stereo unspecified)	-3.7	18.4*	0.7	-1.8	5.1	1.7
CCCc1cc(=O)n2[nH]c(NCc3c(Cl)cccc3Cl)nc2n1	14.7	24.1*	0.2	-3.9	22.2*	17.9
O=C(NC1CCCCC1)c1cc(S(=O)(=O)N2CCN(c3ccccc3)CC2)ccc1Cl	-6.5	20.0*	-1.2	0.1	1.8	-2.5
Cc1c(C(=O)N2CCOCC2)c(S(=O)(=O)N2CCN(c3ccc(Cl)cc3)CC2)c(C)n1C	-14.6	2.0	0.6	-2.1	.	.
CC(O)CC(=O)OC[C@]12CC[C@H]3[C@@](C)(CC[C@H]4C(C)(C)CCC[C@]34C)[C@@H]1CC(C1=CC(=O)OC1O)O2 (stereo partly specified)	.	.	0.6	-2.3	.	.
Brc1ccc2cccnc2c1	5.7	23.0*	0.5	-3.4	-0.6	0.3
COC(=O)[C@]12C[C@H](CC(=O)N3CCN(C(=O)c4ccco4)CC3)C(=O)N(Cc3ccccc3)C1=C[C@H](C(C)C)O[C@@H]2C1CC1	.	.	0.3	.	.	.
CCN(CC)c1ccc(-n2c(C)c(C(C)=O)c(C(C)=O)c2C)cc1	-9.5	18.6*	-0.5	0.5	0.2	1.9
c1ccc(Cn2cc(CCOCc3ccccn3)c3ccccc32)cc1	.	.	0.5	.	.	.
COc1ccc(OC)c(C(=O)c2coc3ccc(OC(C)=O)cc23)c1	2.8	21.3*	-0.8	-13.9	2.6	0.0
COC(=O)[C@]12C[C@H](CC(=O)NCc3cccc4ccccc34)C(=O)N(Cc3ccc4c(c3)OCO4)C1=C[C@H](COCc1ccccc1)O[C@@H]2C	.	.	0.9	.	.	.
O=C(O)C1(C(=O)O)CCC1	i	+	-0.9	-12.4	i	i
COc1ccc2c(c1)[C@@]1(OCCC=C[C@H]1C)C(=O)N2CC1CC1	.	.	-0.7	.	.	.
CC1=[N+](C)c2ccc3ccccc3c2C1(C)C	13.8	18.7*	-0.6	-3.8	7.0	12.1
CCc1cc2c(nc1CC)CCCN2Cc1ccc(Br)cc1	.	.	0.6	.	.	.
